Consider eleven molecules from PMC5540273 (PLoS ONE, 2017).

Each structure is given as a SMILES string.

Some test systems named below: BUB1; CAMK1B; CAMK1D; CAMK1G; CAMK1; CAMK2A; CAMK2B; CAMK2D; CAMK2G; CAMK4; CAMKK1; CAMKK2; CASK; CDC2L2; CDK2; CDK3; CDK4-cyclinD1.
Common to all, as to settings: concentration: 1 μM, replicates: in singlicate; n = 1
The subject of the next test is T1, CDC2L1.
T1 construct: gene CDK11B

Another test deals with T2, CDC2L5.
T2 construct: gene CDK13

For the next test, the system named is T3, CDK11.
T3 construct: gene CDK19
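Note: KINOMEscan kinase panel screen.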

Regarding `NS(=O)(=O)c1cccc(-c2ccc3ncc(N4CCOCC4)nc3c2)c1` [GSK1535721], the “%Inh” value is reported as 0% with BUB1; 7% with CAMK1B; 18% in the test with CAMK1D; 15% with CAMK1G; 12% in the test on CAMK1; 0% in the test on CAMK2A. The “%Inh” value with CAMK2B stood at 2%; with CAMK2D, 21%; in the test on CAMK2G, 17%; in the test with CAMK4, 0%; in the test with CAMKK1, 11%; in the test on CAMKK2, 12%. In addition, the “%Inh” value with CASK came out at 1%; in the test with CDC2L1, 6%; in the test on CDC2L2, 34%; in the test on CDC2L5 it was 0%; in the test on CDK11 it was 7%; in the test with CDK2, 0%. Also, the “%Inh” value in the test with CDK3 and in the test on CDK4-cyclinD1 was 0% in each case.

As for `Cn1cc(-c2ccc3c(c2)CCN3C(=O)Cc2ccccc2Cl)c2c(N)ncnc21` [GSK2608885], the “%Inh” value with BUB1 was determined as 25%; in the test with CAMK1B it was 33%; in the test on CAMK1D, 22%; in the test with CAMK1G, 13%; with CAMK1, 44%; in the test with CAMK2A it was 0%. Further, the “%Inh” value turned out to be 0% with CAMK2B; 17% with CAMK2D; 34% in the test on CAMK2G; 0% in the test with CAMK4; 25% in the test with CAMKK1; 28% with CAMKK2. Also, the “%Inh” value came to 0% in the test with CASK; 0% with CDC2L1; 14% in the test on CDC2L2; 0% in the test with CDC2L5; 0% with CDK11; 0% in the test on CDK2. Besides, the “%Inh” value with CDK3 and with CDK4-cyclinD1 was 0% each time.

For the molecule `CN1c2ccc(NCc3ccc(F)cc3)cc2-c2c(cnn2C)S1(=O)=O`, the “%Inh” value in the test on BUB1, with CAMK1B, in the test on CAMK1D, with CAMK1G, in the test on CAMK1 and in the test on CAMK2A was 0% in each case. The “%Inh” value with CAMK2B was determined as 0%; with CAMK2D, 3%; in the test with CAMK2G, 15%; in the test with CAMK4 it was 22%; in the test on CAMKK1, 0%; in the test on CAMKK2, 0%. Also, the “%Inh” value in the test with CASK was found to be 26%; with CDC2L1 it was 0%; in the test with CDC2L2, 0%; in the test on CDC2L5 it was 27%; with CDK11, 0%; with CDK2, 25%. Also, the “%Inh” value was found to be 0% in the test with CDK3 and 21% with CDK4-cyclinD1.

For `Cc1nnc(-c2ccc3ncc(-c4ccc(S(C)=O)cc4)n3c2)o1` (stereo not shown), the “%Inh” value with BUB1 is on record as 16%; in the test on CAMK1B, 6%; in the test on CAMK1D, 0%; in the test on CAMK1G it was 26%; in the test on CAMK1, 0%; in the test with CAMK2A, 0%. Moreover, the “%Inh” value is listed as 0% in the test with CAMK2B; 25% with CAMK2D; 27% with CAMK2G; 0% in the test with CAMK4; 24% in the test on CAMKK1; 46% in the test on CAMKK2. Further, the “%Inh” value amounted to 0% in the test on CASK; 0% in the test with CDC2L1; 0% in the test on CDC2L2; 25% in the test on CDC2L5; 17% in the test with CDK11; 0% with CDK2. The “%Inh” value in the test with CDK3 amounted to 2%; with CDK4-cyclinD1, 8%.

Regarding `COc1ccc(Nc2ncc(C#N)c(Nc3ccccc3C(N)=O)n2)cc1N1CCN(C)CC1.Cl` [GSK1558669], the “%Inh” value in the test with BUB1 was 87%; with CAMK1B, 100%; in the test on CAMK1D, 99.1%; in the test on CAMK1G, 83%; with CAMK1 it was 95.6%; in the test with CAMK2A, 92.5%. Further, the “%Inh” value in the test with CAMK2B is reported as 78%; with CAMK2D, 83%; in the test with CAMK2G, 86%; in the test on CAMK4 it was 0%; with CAMKK1, 96.9%; with CAMKK2 it was 98.5%. For the same molecule, the “%Inh” value is 75% with CASK; 0% in the test with CDC2L1; 1% in the test with CDC2L2; 69% with CDC2L5; 0% with CDK11; 96.3% with CDK2. Besides, the results for the “%Inh” value in the test with CDK3 and in the test on CDK4-cyclinD1 were 90% and 94.8%, respectively.

With `CC(C)(C)n1cnc2c(N)ncnc21` [SKF-97359], the “%Inh” value was 52% in the test with BUB1; 63% in the test with CAMK1B; 1% in the test with CAMK1D; 0% in the test with CAMK1G; 0% with CAMK1; 0% with CAMK2A. The “%Inh” value with CAMK2B, in the test on CAMK2D, in the test on CAMK2G, in the test with CAMK4, in the test on CAMKK1 and in the test with CAMKK2 was 0% throughout. The “%Inh” value with CASK, in the test with CDC2L1, with CDC2L2, in the test on CDC2L5, in the test with CDK11 and with CDK2 was 0% in each case. Besides, the “%Inh” value in the test on CDK3 came to 0%; with CDK4-cyclinD1 it was 21%.

For the molecule `Cc1cccc(Cn2ccn3c(=O)cc(N4CCOCC4)nc23)c1` [GSK2297542], the “%Inh” value with BUB1 was 34%; in the test on CAMK1B it was 19%; with CAMK1D it was 70%; with CAMK1G, 9%; in the test on CAMK1, 71%; in the test on CAMK2A it was 0%. The “%Inh” value stood at 0% in the test with CAMK2B; 9% in the test on CAMK2D; 28% with CAMK2G; 20% with CAMK4; 5% with CAMKK1; 27% with CAMKK2. For the same molecule, the “%Inh” value was found to be 20% in the test with CASK; 0% with CDC2L1; 15% in the test on CDC2L2; 0% in the test on CDC2L5; 0% in the test on CDK11; 8% in the test on CDK2. Also, the entries for the “%Inh” value with CDK3 and in the test with CDK4-cyclinD1 were 20% and 0%, respectively.

Take `O=c1cc(N2CCOCC2)nc2n(Cc3cccc(C(F)(F)F)c3)ccn12` [GSK2297543]: the “%Inh” value in the test with BUB1 came to 13%; in the test on CAMK1B, 36%; with CAMK1D it was 6%; in the test with CAMK1G, 0%; in the test on CAMK1, 4%; with CAMK2A, 0%. Further, the “%Inh” value is reported as 0% with CAMK2B; 0% with CAMK2D; 4% with CAMK2G; 0% with CAMK4; 3% in the test with CAMKK1; 0% with CAMKK2. Further, the “%Inh” value in the test with CASK was determined as 9%; in the test with CDC2L1 it was 0%; in the test on CDC2L2, 18%; with CDC2L5, 0%; in the test on CDK11, 3%; in the test on CDK2, 0%. Moreover, the “%Inh” value in the test with CDK3 and in the test on CDK4-cyclinD1 was 0% each time.

As to `COc1ccc(S(=O)(=O)NC2CCN(c3cc(C)nc(Nc4cccc(C#N)c4)n3)CC2)cc1.O=C(O)C(F)(F)F` [GSK1653539], the “%Inh” value in the test on BUB1 came to 0%; in the test on CAMK1B, 1%; in the test on CAMK1D it was 17%; in the test with CAMK1G, 0%; in the test on CAMK1, 0%; in the test on CAMK2A, 0%. Further, the “%Inh” value in the test on CAMK2B was determined as 0%; with CAMK2D it was 6%; in the test on CAMK2G, 11%; with CAMK4, 0%; in the test on CAMKK1 it was 2%; in the test on CAMKK2, 16%. The “%Inh” value in the test on CASK turned out to be 0%; with CDC2L1, 0%; in the test on CDC2L2, 37%; with CDC2L5, 0%; in the test with CDK11 it was 0%; in the test with CDK2 it was 0%. Moreover, the “%Inh” value with CDK3 and with CDK4-cyclinD1 was 0% throughout.

For the molecule `Cl.Oc1cccc(Nc2ccnc3cc(-c4ccncc4)ccc23)c1` [GW494601], the “%Inh” value in the test with BUB1 is 81%; with CAMK1B, 5%; in the test with CAMK1D, 5%; in the test with CAMK1G it was 0%; with CAMK1 it was 35%; in the test on CAMK2A, 0%. Besides, the “%Inh” value with CAMK2B was 0%; in the test on CAMK2D, 6%; in the test with CAMK2G it was 29%; in the test on CAMK4, 0%; in the test with CAMKK1, 0%; with CAMKK2, 29%. The “%Inh” value is 10% in the test with CASK; 0% with CDC2L1; 10% in the test with CDC2L2; 0% in the test on CDC2L5; 4% in the test with CDK11; 0% in the test on CDK2. For the same molecule, the “%Inh” value in the test on CDK3 and in the test on CDK4-cyclinD1 was 0% throughout.

In the case of `CN(C1=C(c2ccccc2)C(=O)NC1=O)c1ccccc1` [SB-334860], the “%Inh” value with BUB1 is reported as 0%; in the test with CAMK1B it was 34%; with CAMK1D, 3%; with CAMK1G it was 0%; in the test with CAMK1 it was 6%; with CAMK2A, 7%. The “%Inh” value in the test on CAMK2B amounted to 11%; in the test on CAMK2D it was 1%; in the test on CAMK2G, 3%; in the test on CAMK4 it was 0%; with CAMKK1, 0%; with CAMKK2, 16%. Further, the “%Inh” value is 17% in the test on CASK; 0% with CDC2L1; 14% in the test with CDC2L2; 0% with CDC2L5; 8% with CDK11; 5% in the test on CDK2. For the same molecule, the “%Inh” value in the test with CDK3 was 8%; in the test on CDK4-cyclinD1, 0%.
